From ChEMBL document CHEMBL4808148, “HDAC6 screening dataset using tau-based substrate in an enzymatic assay yields selective inhibitors and activators” (2021) come the findings set out here.

Hit rate of the full screen: of about 5,600 compounds, about 390 (7%) showed an effect of 50% or more. What follows is part of a selection rich in strong results, with near analogues and random picks from the rest.

By inhibition is commonly meant the change of the read-out against control, counted positive when it falls.

For the assay, the target named is T1, Protein deacetylase HDAC6 (Homo sapiens) (UniProt Q9UBN7).
T1 sequence (whole entry): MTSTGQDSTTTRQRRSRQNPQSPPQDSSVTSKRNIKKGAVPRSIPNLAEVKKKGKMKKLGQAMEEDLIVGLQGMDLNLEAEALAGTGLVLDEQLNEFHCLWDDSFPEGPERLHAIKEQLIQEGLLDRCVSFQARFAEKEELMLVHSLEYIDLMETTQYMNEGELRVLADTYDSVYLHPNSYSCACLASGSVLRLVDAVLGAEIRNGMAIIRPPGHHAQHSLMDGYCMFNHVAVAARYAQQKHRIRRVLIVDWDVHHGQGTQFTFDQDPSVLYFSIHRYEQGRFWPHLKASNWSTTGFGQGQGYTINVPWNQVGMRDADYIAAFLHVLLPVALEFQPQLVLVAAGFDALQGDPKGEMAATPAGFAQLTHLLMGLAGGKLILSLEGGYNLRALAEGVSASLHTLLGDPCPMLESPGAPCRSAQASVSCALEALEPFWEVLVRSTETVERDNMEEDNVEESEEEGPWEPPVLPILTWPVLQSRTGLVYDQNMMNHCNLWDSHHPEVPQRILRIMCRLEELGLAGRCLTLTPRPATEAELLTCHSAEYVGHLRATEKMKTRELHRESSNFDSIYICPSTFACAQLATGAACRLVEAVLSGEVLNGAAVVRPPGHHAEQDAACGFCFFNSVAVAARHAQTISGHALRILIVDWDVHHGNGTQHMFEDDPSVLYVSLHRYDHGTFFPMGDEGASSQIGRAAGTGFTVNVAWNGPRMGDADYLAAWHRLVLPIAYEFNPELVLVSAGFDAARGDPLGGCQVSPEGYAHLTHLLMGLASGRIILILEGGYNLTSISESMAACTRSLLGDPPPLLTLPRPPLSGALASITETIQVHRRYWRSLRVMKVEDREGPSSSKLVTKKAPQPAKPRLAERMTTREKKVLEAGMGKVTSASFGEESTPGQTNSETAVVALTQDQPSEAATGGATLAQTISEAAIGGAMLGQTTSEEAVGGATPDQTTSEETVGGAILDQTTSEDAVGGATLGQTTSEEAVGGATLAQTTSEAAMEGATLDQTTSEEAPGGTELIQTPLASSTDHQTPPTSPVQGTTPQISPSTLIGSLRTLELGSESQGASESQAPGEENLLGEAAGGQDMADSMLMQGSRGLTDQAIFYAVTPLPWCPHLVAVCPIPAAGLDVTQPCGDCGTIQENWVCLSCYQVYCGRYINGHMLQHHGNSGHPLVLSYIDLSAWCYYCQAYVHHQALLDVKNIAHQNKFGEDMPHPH
To be noted: at 10 µM.
As to `CC(C)Nc1nc2cc(Cl)c(Cl)cc2n1[C@H]1O[C@@H](CO)[C@H](O)[C@@H]1O`, the inhibition was determined as 82.2%. Regarding `CCOC(=O)[C@@H](C)Oc1ccc(Oc2nc3ccc(Cl)cc3o2)cc1`, the inhibition was 14.5%. Regarding `CC(C)(C)c1ccc(C(=O)Nc2cn3cc(-n4ccnc4)ccc3n2)cc1`, the inhibition was determined as 101%.

Regarding `N[C@H](C(=O)O)[C@@H]1CC(Cl)=NO1`, the inhibition amounted to 2.38%. `Cc1ccccc1N1CCN(S(=O)(=O)CC23CCC(C[C@@H]2NC(=O)[C@@H](N)CCS(C)(=O)=O)C3(C)C)CC1` (some centres undefined): the inhibition is 2.99%. `CCOc1cc2ncc(C#N)c(Nc3ccc(F)c(Cl)c3)c2cc1NC(=O)/C=C/CN(C)C`: the inhibition turned out to be 36.7%. With `COc1nc2ccc(Br)cc2cc1[C@@H](c1ccccc1)[C@@](O)(CCN(C)C)c1cccc2ccccc12`, the inhibition came to 73.7%. As for `CCC[N+]12C3C[C@H](C4C(O)[C@]5(C[C@@H]41)c1ccccc1N(C)[C@@H]35)[C@H](CC)[C@H]2O` (some centres undefined), the inhibition worked out at 26.3%. The figure for `CCCCCN(CCCOC)C(=O)[C@@H](CCC(=O)O)NC(=O)c1ccc(Cl)c(Cl)c1` is 9.58%; for `O=S(=O)(c1ccccc1F)N1CCOc2c(N3CCNCC3)cccc21` it is 3.08%. Regarding `C[C@H](Cc1ccc2c(c1)OC(C(=O)O)(C(=O)O)O2)NC[C@H](O)c1cccc(Cl)c1`, the inhibition was 16.3%. The figure for `OC[C@H]1O[C@H](O[C@H]2O[C@H](CO)[C@@H](O)[C@H](O)[C@H]2O)[C@H](O)[C@@H](O)[C@@H]1O` is -9.27%; for `O=S(=O)(O)c1ccc(O)cc1` it is 4.16%. Consider `CCC(=O)c1ccc(OCC(O)CN2CCN(c3ccccc3)CC2)cc1` (centres undefined), for which the inhibition was determined as 19.9%. In the case of `O=C(O)C1CSCN1` (centres undefined), the inhibition came to 8.04%. For the molecule `CN(C)c1nc(N)c(C(=O)Nc2cccnc2)nc1Cl`, the inhibition amounted to 100%. As for `CSc1ccccc1OCC(O)CNC(C)C` (centres undefined), the inhibition is 8.76%. As for `COC(=O)c1cc2c(C(F)(F)F)cc(-c3ccccc3)cc2n1O`, the inhibition stood at 16.7%. On to `NC(=O)c1nc(Nc2ccccc2)sc1NC(=O)C1CCCCC1`, for which the inhibition amounted to 11.1%.

`Nc1nc(Nc2ccc3c(c2)CC[C@@H](N2CCCC2)CC3)nn1-c1cc2c(nn1)-c1ccccc1CCC2`: the inhibition amounted to 2.38%. On to `c1ccc2sc(SNC3CCCCC3)nc2c1`, for which the inhibition worked out at 80%.

For the molecule `C[C@]12CC[C@H]3C(=CCc4cc(O)ccc43)[C@@H]1CCC2=O`, the inhibition worked out at 53.8%. As for `Nc1nc(F)nc2c1ncn2[C@@H]1O[C@H](COP(=O)(O)O)[C@@H](O)[C@@H]1O`, the figure is -4.37%; as for `COC1[C@@H](O)[C@@H](O)C(O)[C@H](O)[C@H]1O` (some centres undefined), -3.32%.
